Experimental data taken from PubChem BioAssay (NCI).
About 83,000 compounds went through this panel and 20% of them were active in at least one assay; those are over-represented in the sample as a whole.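 96-well plates, one dose, 48 hours. Percent growth reported; active if below 10.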 Unmarked numbers belong to inactive results. Calls of active or inactive are those of the source.

Tested on: SNB-75 CNS
Assay: NCI-60 one-dose screen, 48 h (100 = growth as untreated, 0 = no growth, -100 = all killed)
Settings: 10 µM unless noted

Question: Which growth does the source give for COc1cc(-c2nc(SCCC(C)C)nc(Nc3ccccc3)c2C#N)cc(OC)c1OC here?
Answer: 66.8%

Question: O=C(N/N=C\c1cc(Cl)ccc1O)N/N=C/c1cc(Cl)ccc1O was tested. Which growth did it give?
Answer: 39.8%

Question: Which growth does the source give for Cc1ccc(S(=O)(=O)Oc2ccc([N+](=O)[O-])cc2[N+](=O)[O-])cc1 here?
Answer: 98.9%

Question: Which growth does the source give for COCCCNc1nc(NC(=O)c2cc(OC)cc(OC)c2)cc(-c2cccnc2)n1 here?
Answer: 73.1%

Question: How did the growth turn out when CC1(C)CC[C@]2(C(=O)O)CC[C@]3(C)C(=CC[C@@H]4[C@@]5(C)C/C(=C/c6ccco6)C(=O)C(C)(C)[C@@H]5CC[C@]43C)[C@@H]2C1 was run?
Answer: -15.6% [100 µM] (active)

Question: O=C(N=c1n(-c2ccccc2)nc2n1CCN2C1=NCCN1)c1ccc(Cl)cc1 was tested. Which growth did it give?
Answer: 66.3%

Tested on: SNB-19 CNS
Assay: as above
Settings: 10 µM unless noted

Question: CC1=CCc2ccccc21 was tested. Which growth did it give?
Answer: 101%

Question: For O=C1Nc2ccccc2/C1=C/C(=O)c1ccc(N2CCCCC2)cc1, which growth is on record?
Answer: 86.5%

Question: For COc1ccc2nc3c(cc2c1)C(=O)CC(c1ccccc1)C3 (stereo not drawn), which growth is on record?
Answer: 34.3%

Question: For Oc1ccc(N=Nc2nccs2)c(O)c1, which growth is on record?
Answer: 90.8%

Question: With Cc1cc(-c2ccc(N=Nc3c(S(=O)(=O)O)cc4cc(S(=O)(=O)O)cc(N)c4c3O)c(C)c2)ccc1N=Nc1cc(S(=O)(=O)O)c2ccccc2c1O as the compound, how does the growth read?
Answer: 94.4%

Question: How did the growth turn out when C#CCNC(=O)CC[C@]1(C)[C@H]2CC[C@@H]3[C@@H]([C@@](C)(O)CCC=C(C)C)CC[C@@]3(C)[C@]2(C)CC[C@H]1C(=C)C was run?
Answer: 60.9% [100 µM]

Question: Which growth does the source give for CC(=O)Nc1ccc2nc3ccc(NC(C)=O)cc3[n+](-c3ccccc3)c2c1 here?
Answer: 94.2%

Question: How did the growth turn out when CCN(CC)CCCCCCNc1cccc2cc(Br)cnc12 was run?
Answer: 107%

Question: COc1ccc(NC(=S)NNc2ccc(-c3ccc(OC)c(OC)c3)nn2)cc1 was tested. Which growth did it give?
Answer: 97.1%

Question: With O=[N+]([O-])c1cc([N+](=O)[O-])c(NN=C(c2ccc(O)cc2)c2ccc(O)cc2)cc1Cl as the compound, how does the growth read?
Answer: 89.4%

Question: Which growth does the source give for CC(C)C1=NOC(=O)C1=Cc1cn(-c2ccccc2)nc1-c1cccc([N+](=O)[O-])c1 here?
Answer: 74.2%

Question: Which growth does the source give for C=C(C)[C@@H]1CC[C@]2(C(=O)NCCNCCNCCN)CC[C@]3(C)[C@H](CC[C@@H]4[C@@]5(C)CC[C@H](O)C(C)(C)[C@@H]5CC[C@]43C)[C@@H]12 here?
Answer: -74.5% [100 µM] (active)

Question: O=C1COCCN1c1ccc(Nc2nc(Cl)nc(N3CCOCC3)n2)cc1 was tested. Which growth did it give?
Answer: 95.9%

Question: Which growth does the source give for Cn1cc(-c2noc(-c3cn(C)c4ncc(F)cc34)n2)c2cc(Br)ccc21 here?
Answer: 75.9%

Question: For CC1(C)NCCC[C@]2(C)[C@H]3C=CC4=C5C[C@](C)(CO)CC[C@]5(C)CC[C@@]4(C)[C@]3(C)CC[C@@H]12, which growth is on record?
Answer: -90.4% [100 µM] (active)

Question: CCCC(NC(=O)OCc1ccccc1)C(=O)O (stereo not drawn) was tested. Which growth did it give?
Answer: 99.4%

Question: For CC(C)C1=NOC(=O)C1=Cc1cn(-c2ccccc2)nc1-c1ccc(Cl)cc1, which growth is on record?
Answer: 86%

Question: With COc1cc(OC)cc(C(=O)Nc2cc(-c3cccnc3)nc(NCCCN3CCOCC3)n2)c1 as the compound, how does the growth read?
Answer: 98.7%

Question: With Brc1ccc2c(c1)CN(C1CCCCC1)CO2 as the compound, how does the growth read?
Answer: 103%

Question: How did the growth turn out when CC/C=C(\C)C(CCC)(CN=O)C(=O)OCC (stereo not drawn) was run?
Answer: 105%

Question: With O=C(Nc1ccc(F)cc1)c1ccccc1 as the compound, how does the growth read?
Answer: 101%

Question: How did the growth turn out when O=C(O)c1cccc(CN2CCN(c3cc4c(cc3F)c(=O)c(C(=O)O)cn4C3CC3)CC2)c1O was run?
Answer: 99.2%

Question: With COC(=O)c1c(C)[nH]c(/C=C2\N=C(c3ccc[nH]3)C=C2OC)c1C as the compound, how does the growth read?
Answer: 30.5%

Question: With C=CCCC1(C)NC(=O)NC1=O (stereo not drawn) as the compound, how does the growth read?
Answer: 99.6%

Question: How did the growth turn out when O=[N+]([O-])c1cccc(N=NNc2cccc([N+](=O)[O-])c2)c1 was run?
Answer: 92%

Question: With Cc1ccc(N)c(O)c1 as the compound, how does the growth read?
Answer: 102%

Question: CCN(CC)c1ccc2cc(NC(=O)OCCNC(=O)CCNC(=O)[C@H](CC(C)C)NC(=O)C(C)(C)NC(=O)C(C)(C)NC(=O)[C@H](CC(C)C)NC(=O)CCNC(=O)C(C)(C)NC(=O)[C@H](CC(C)C)NC(=O)CCNC(=O)[C@@](C)(CC)NC(=O)[C@H](C)NC(=O)CCNC(=O)C(C)(C)NC(=O)[C@H](C)NC(=O)[C@@H]3CCCN3C(=O)[C@@](C)(CC)NC(=O)[C@H](Cc3ccccc3)NC(=O)C3CCCN3C(=O)C(C)(C)NC(=O)C3CCCN3C(=O)C(C)(C)NC(C)=O)c(=O)oc2c1 (stereo partly drawn) was tested. Which growth did it give?
Answer: -76.5% (active)
